What all share (assay type): functional
The subject of assay [1] is Plasmodium falciparum. Put plainly: GSK_TCMDC: Inhibition of Plasmodium falciparum 3D7 in whole red blood cells, using parasite LDH activity as an index of growth. Test compounds present at 2uM.
The subject of assay [2] is Plasmodium falciparum. As to the kind of experiment: GSK_TCMDC: Inhibition of Plasmodium falciparum Dd2 in whole red blood cells, using parasite LDH activity as an index of growth. Test compounds present at 2uM.
The next assay deals with HepG2. As to the kind of experiment: GSK_TCMDC: Percent inhibition of human HepG2 cell line. Test compounds present at 10uM.

Inhibition data for 22 compounds are collected here from ChEMBL document CHEMBL1157539, “Thousands of chemical starting points for antimalarial lead identification” (Nature, 2010).

SMILES strings stand for the structures.

Regarding `N#CC(c1ccc(F)cc1)c1ccc2c(C(F)(F)F)cc(C(F)(F)F)nc2n1` (stereo unspecified), the Inhibition – broadly, the change of the read-out against control, counted positive when it falls – in the assay on Plasmodium falciparum [1] worked out at 97%; in the assay on Plasmodium falciparum [2], 89%; with HepG2 it was 9%.

Take `Cc1cc(=NN=Cc2ccccc2Cl)c2cccc(C)c2[nH]1`: the values for the Inhibition in the assay with Plasmodium falciparum [1], in the assay with Plasmodium falciparum [2] and in the assay on HepG2 were 97%, 98% and 10%, respectively.

In the case of `CCNC(=O)N[C@@H]1CN[C@@H](C#Cc2cc3c(Nc4ccc(OCc5cccc(F)c5)c(Cl)c4)ncnc3s2)C1`, the figures for the Inhibition in the assay on Plasmodium falciparum [1], in the assay on Plasmodium falciparum [2] and in the assay on HepG2 were 85%, 27% and 0%, respectively.

Consider `Cc1cc(N/N=C/c2ccccc2[N+](=O)[O-])c2cc(C(F)(F)F)ccc2n1`, for which the Inhibition in the assay on Plasmodium falciparum [1] is 97%; in the assay with Plasmodium falciparum [2], 39%; in the assay with HepG2 it was 0%.

Turning to `Oc1ccc(-c2cncc(NCc3ccc(F)c(F)c3)c2)cc1`, the Inhibition turned out to be 95% in the assay with Plasmodium falciparum [1], 80% with Plasmodium falciparum [2] and 0% in the assay with HepG2.

On to `CC(C)NCc1ccc(-c2ccc(NS(=O)(=O)c3cccc4cccnc34)cc2)cc1.O=C(O)C(F)(F)F`, for which the Inhibition was found to be 90% in the assay with Plasmodium falciparum [1], 45% with Plasmodium falciparum [2] and 27% in the assay on HepG2.

Turning to `COCCNC(=O)C1CCN(C(c2ccc(Cl)cc2)c2ccc(Cl)cc2)CC1`, the values for the Inhibition with Plasmodium falciparum [1], in the assay with Plasmodium falciparum [2] and in the assay with HepG2 were 86%, 73% and 3%, respectively.

As for `CCOc1cc(C(=O)NC2CCN(Cc3ccccc3)CC2)ccc1-c1nc2cc(Cl)ccc2[nH]1`, the figures for the Inhibition with Plasmodium falciparum [1], in the assay with Plasmodium falciparum [2] and in the assay with HepG2 were 100%, 84% and 10%, respectively.

On to `CCCN(CCC)c1nn2c(=O)c(C(=O)N3CCN(Cc4ccccc4)CC3)cnc2s1`, for which the Inhibition was determined as 84% in the assay on Plasmodium falciparum [1], 89% with Plasmodium falciparum [2] and 0% with HepG2.

On to `CCCCC1(NC(=O)[C@@H](Nc2ccc(C#N)c3ccccc23)C2CCCCC2)CCCCC1.O=C(O)C(F)(F)F`, for which the Inhibition worked out at 91% with Plasmodium falciparum [1], 84% in the assay with Plasmodium falciparum [2] and 8% in the assay on HepG2.

Take `COc1ccc(C2=CCN(c3ccc(Cl)c(Cl)c3)C2=O)cc1OCCN1CCCCC1.Cl`: the values for the Inhibition in the assay with Plasmodium falciparum [1], in the assay with Plasmodium falciparum [2] and in the assay on HepG2 were 97%, 99% and 19%, respectively.

`CN1CCN(CC(=O)Nc2cccc(-c3ccc(-c4nc5cc(C(F)(F)F)ccc5[nH]4)cc3)c2)CC1`: the values for the Inhibition in the assay with Plasmodium falciparum [1], with Plasmodium falciparum [2] and in the assay with HepG2 were 100%, 94% and 37%, respectively.

As for `COc1cc(Cc2cnc(N)nc2N)cc(OCCCCC2SC(=O)NC2=O)c1Br` (stereo unspecified), the Inhibition amounted to 94% in the assay on Plasmodium falciparum [1], 0% in the assay with Plasmodium falciparum [2] and 15% in the assay with HepG2.

With `CCOCCCNc1ncc(-c2ccsc2)c(-c2nc(C)cs2)n1`, the Inhibition in the assay with Plasmodium falciparum [1] is recorded as 89%; with Plasmodium falciparum [2], 83%; with HepG2, 0%.

As for `COc1cc(/C=C/C(=O)NCC(CCNc2cc(=O)c3ccccc3[nH]2)NCc2cc(Br)cc(Br)c2)cc(OC)c1` (stereo unspecified), the results for the Inhibition in the assay with Plasmodium falciparum [1], in the assay with Plasmodium falciparum [2] and in the assay with HepG2 were 90%, 28% and 0%, respectively.

Take `CCOc1ccc2[nH]c(C)cc(=NN=Cc3cccc(F)c3)c2c1`: the Inhibition in the assay on Plasmodium falciparum [1] worked out at 100%; with Plasmodium falciparum [2], 23%; in the assay on HepG2, 0%.

For `CN1CCCC1CCCOC(=O)c1ccc(N)cc1` (stereo unspecified), the Inhibition in the assay with Plasmodium falciparum [1] amounted to 100%; in the assay on Plasmodium falciparum [2] it was 2%; with HepG2, 8%.

`CNC(=O)c1ccccc1Nc1nc(Nc2ccc(N3CCN(C)CC3)nc2)ncc1C.Cl`: the Inhibition is 92% in the assay on Plasmodium falciparum [1], 50% in the assay on Plasmodium falciparum [2] and 75% in the assay on HepG2.

Consider `Cn1nc(C(F)(F)F)c(-c2ccc(Br)cc2)c1NC(=O)Cc1ccccc1F`, for which the Inhibition in the assay with Plasmodium falciparum [1] is reported as 100%; with Plasmodium falciparum [2] it was 100%; with HepG2, 6%.

As to `CCCCOC(=O)[C@H](CCC)NC(=O)c1ccc(NS(=O)(=O)c2ccc3nc(N)[nH]c(=O)c3c2)cc1`, the Inhibition was 99% with Plasmodium falciparum [1], 3% in the assay with Plasmodium falciparum [2] and 66% in the assay with HepG2.

With `CC(C)n1c(CC2CCN(CC3CCN(C(=O)/C=C/c4ccc(Cl)c(Cl)c4)CC3)CC2)nc2ccccc21`, the figures for the Inhibition with Plasmodium falciparum [1], in the assay with Plasmodium falciparum [2] and with HepG2 were 100%, 23% and 19%, respectively.

As to `Br.CCCc1cc(OCCCOc2ccccc2)ccc1OCCCON1C(=N)N=C(N)NC1(C)C`, the results for the Inhibition in the assay with Plasmodium falciparum [1], in the assay on Plasmodium falciparum [2] and in the assay on HepG2 were 94%, 96% and 68%, respectively.
